Measurements: PubChem BioAssay AID1159580 (chemical genetic matrix, 2015)
The campaign covered roughly 5,500 compounds. About 2,000 (36%) were called active. Inconclusive results (about 18%) are left out. Rule as the data show it: active = normalized growth mostly below about 0.91 (no sharp cut-off); inconclusive = no clear call, values can overlap the other calls; inactive = mostly above about 0.92. Some of the results follow.

Test: chemical genetic growth profiling, strain panel (AID 1159580);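 also: tested at 20 µM; growth read once vehicle control cultures reached saturation at 30 °C; 1 = growth at the plate median or of vehicle wells; lower values mean less growth of the strain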
Details: S. cerevisiae deletion strains, growth OD
[1] = locus YGR078C, strain PAC10, stronger effect = lower value
[2] = locus YJR075W, strain HOC1, stronger effect = lower value
[3] = locus YMR307W, strain GAS1, stronger effect = lower value
[4] = locus YNL153C, strain GIM3, stronger effect = lower value

Measured: normalized growth

COc1cc2c(cc1OC)[C@@H](c1ccccc1)CN(C)CC2
inactive: locus YAL040C, strain CLN3, stronger effect = lower value 1 | locus YCL061C, strain MRC1 (second series), stronger effect = lower value 1.01 | locus YDR363W, strain ESC2, stronger effect = lower value 1.01 | locus YER002W, strain NOP16, stronger effect = lower value 1 | [1] 1.01 | [2] 1.01 | locus YMR263W, strain SAP30, stronger effect = lower value 1.01 | [3] 1.01 | locus YNL128W, strain TEP1, stronger effect = lower value 1.01 | [4] 1.04 | locus YNL175C, strain NOP13, stronger effect = lower value 1 | locus YNL197C, strain WHI3, stronger effect = lower value 1 | locus YNL224C, strain SQS1, stronger effect = lower value 1 | locus YNL322C, strain KRE1, stronger effect = lower value 1.01 | locus YOR083W, strain WHI5 (second series), stronger effect = lower value 1.02 | locus YPL055C, strain LGE1, stronger effect = lower value 0.995 | locus YPL241C, strain CIN2, stronger effect = lower value 1.01

COc1ccccc1/C=C\C(=O)O
inactive: locus YAL013W, strain DEP1, stronger effect = lower value 1.02 | locus YAL021C, strain ccr4, stronger effect = lower value 1.01 | locus YAL026C, strain drs2, stronger effect = lower value 1.01 | locus YAL030W, strain snc1, stronger effect = lower value 0.988 | locus YBL061C, strain skt5, stronger effect = lower value 1 | locus YBR009C, strain hhf1, stronger effect = lower value 1 | locus YBR021W, strain FUR4, stronger effect = lower value 1.02 | locus YBR023C, strain chs3, stronger effect = lower value 1.01 | locus YBR171W, strain sec66, stronger effect = lower value 0.996 | locus YBR229C, strain ROT2, stronger effect = lower value 1.02 | locus YBR231C, strain swc5, stronger effect = lower value 1.02 | locus YBR279W, strain paf1, stronger effect = lower value 1 | locus YCL011C, strain gbp2, stronger effect = lower value 0.99 | locus YCL016C, strain dcc1, stronger effect = lower value 1.01 | locus YCL029C, strain bik1, stronger effect = lower value 1.02 | locus YCL061C, strain MRC1, stronger effect = lower value 0.993 | locus YCL069W, strain vba3, stronger effect = lower value 0.996 | locus YCR088W, strain abp1, stronger effect = lower value 0.996 | locus YDL005C, strain med2, stronger effect = lower value 1 | locus YDL035C, strain GPR1, stronger effect = lower value 1.08 | locus YDL040C, strain nat1, stronger effect = lower value 0.994 | locus YDL074C, strain BRE1, stronger effect = lower value 1.19 | locus YDL101C, strain DUN1, stronger effect = lower value 1.01 | locus YDL185W, strain tfp1, stronger effect = lower value 0.971 | locus YDL192W, strain arf1, stronger effect = lower value 1.04 | locus YDR001C, strain nth1, stronger effect = lower value 0.991 | locus YDR069C, strain doa4, stronger effect = lower value 1.03 | locus YDR101C, strain arx1, stronger effect = lower value 1.01 | locus YDR137W, strain rgp1, stronger effect = lower value 0.955 | locus YDR159W, strain sac3, stronger effect = lower value 1.03 | locus YDR162C, strain NBP2, stronger effect = lower value 1.05 | locus YDR195W, strain ref2 1.07 | locus YDR297W, strain sur2, stronger effect = lower value 0.994 | locus YDR318W, strain mcm21, stronger effect = lower value 1.04 | locus YDR334W, strain swr1, stronger effect = lower value 1.01 | locus YDR335W, strain msn5, stronger effect = lower value 1 | locus YDR388W, stronger effect = lower value 1 | locus YDR392W, strain spt3, stronger effect = lower value 0.793 | locus YDR502C, strain sam2, stronger effect = lower value 1.03 | locus YEL003W, strain gim4, stronger effect = lower value 0.996 | locus YEL037C, strain rad23, stronger effect = lower value 1 | locus YEL061C, strain CIN8 (second series), stronger effect = lower value 0.992 | locus YER015W, strain faa2, stronger effect = lower value 1.01 | locus YER016W, strain bim1, stronger effect = lower value 1.01 | locus YER110C, stronger effect = lower value 1.03 | locus YER111C, strain swi4, stronger effect = lower value 0.993 | locus YER155C, strain BEM2 (second series), stronger effect = lower value 0.949 | locus YER155C, strain BEM2, stronger effect = lower value 1.01 | locus YER167W, strain BCK2, stronger effect = lower value 1.01 | locus YFR010W, strain ubp6, stronger effect = lower value 1.02 | locus YGL078C, strain dbp3, stronger effect = lower value 1.02 | locus YGL086W, strain mad1, stronger effect = lower value 1.01 | locus YGL167C, strain pmr1, stronger effect = lower value 0.991 | locus YGL173C, strain kem1, stronger effect = lower value 0.998 | locus YGL227W, strain vid30, stronger effect = lower value 1 | locus YGL240W, strain doc1, stronger effect = lower value 0.981 | locus YGL248W, strain PDE1, stronger effect = lower value 1.08 | locus YGL253W, strain hxk2, stronger effect = lower value 1.01 | [1] 1.06 | locus YGR135W, strain pre9, stronger effect = lower value 1.04 | locus YGR252W, strain gcn5, stronger effect = lower value 1.15 | locus YHR013C, strain ard1, stronger effect = lower value 0.927 | locus YHR027C, strain rpn1, stronger effect = lower value 1 | locus YHR030C, strain SLT2, stronger effect = lower value 1.01 | locus YHR079C, strain IRE1 (second series), stronger effect = lower value 1.03 | locus YHR094C, strain hxt1, stronger effect = lower value 0.998 | locus YHR129C, strain ARP1, stronger effect = lower value 1.03 | locus YHR142W, strain chs7, stronger effect = lower value 0.971 | locus YHR200W, strain rpn10, stronger effect = lower value 1.01 | locus YIL066C, strain RNR3, stronger effect = lower value 1.03 | locus YIL073C, strain SPO22, stronger effect = lower value 1.23 | locus YIL125W, strain kgd1, stronger effect = lower value 1.01 | locus YIR030C, strain dcg1, stronger effect = lower value 1.02 | locus YJL092W, strain hpr5, stronger effect = lower value 1 | locus YJL095W, strain BCK1 (second series), stronger effect = lower value 1.02 | locus YJL095W, strain BCK1, stronger effect = lower value 1.07 | locus YJL115W, strain asf1, stronger effect = lower value 1.02 | locus YJL129C, strain trk1, stronger effect = lower value 0.989 | locus YJL134W, strain LCB3, stronger effect = lower value 1.01 | locus YJL154C, strain vps35, stronger effect = lower value 1.01 | locus YJL164C, strain tpk1, stronger effect = lower value 0.992 | locus YJL166W, strain qcr8, stronger effect = lower value 0.98 | locus YJL168C, strain set2, stronger effect = lower value 1.04 | locus YJL187C, strain SWE1 (second series), stronger effect = lower value 1.04 | locus YJL187C, strain SWE1, stronger effect = lower value 0.991 | locus YJR043C, strain POL32, stronger effect = lower value 1.05 | [2] 1.02 | locus YKL009W, strain mrt4, stronger effect = lower value 1.03 | locus YKL068W, stronger effect = lower value 1.01 | locus YKL085W, strain MDH1 (second series), stronger effect = lower value 0.99 | locus YKL085W, strain MDH1, stronger effect = lower value 0.99 | locus YKL160W, strain elf1, stronger effect = lower value 0.986 | locus YKR001C, strain vps1, stronger effect = lower value 1.07 | locus YKR026C, strain gcn3, stronger effect = lower value 1 | locus YKR091W, strain srl3, stronger effect = lower value 0.995 | locus YLL001W, strain dnm1, stronger effect = lower value 0.993 | locus YLL026W, stronger effect = lower value 1 | locus YLL041C, strain sdh2, stronger effect = lower value 0.999 | locus YLR027C, strain aat2, stronger effect = lower value 1.01 | locus YLR039C, strain RIC1, stronger effect = lower value 1.22 | locus YLR058C, strain SHM2, stronger effect = lower value 1.04 | locus YLR102C, strain apc9, stronger effect = lower value 1.01 | locus YLR221C, strain rsa3, stronger effect = lower value 0.988 | locus YLR258W, strain gsy2, stronger effect = lower value 0.987 | locus YLR262C, strain YPT6 (second series), stronger effect = lower value 0.932 | locus YLR268W, strain sec22, stronger effect = lower value 1.05 | locus YLR320W, strain mms22, stronger effect = lower value 0.942 | locus YLR330W, strain CHS5, stronger effect = lower value 1.03 | locus YLR342W, strain FKS1 (second series), stronger effect = lower value 1.05 | locus YLR342W, strain FKS1, stronger effect = lower value 0.996 | locus YLR357W, strain rsc2, stronger effect = lower value 1.02 | locus YLR370C, strain arc18, stronger effect = lower value 1 | locus YLR371W, strain rom2, stronger effect = lower value 1.02 | locus YLR384C, strain iki3, stronger effect = lower value 1.03 | locus YLR418C, strain cdc73, stronger effect = lower value 1.15 | locus YML016C, strain PPZ1, stronger effect = lower value 1.01 | locus YML032C, strain rad52, stronger effect = lower value 1.03 | locus YML120C, strain ndi1, stronger effect = lower value 0.994 | locus YML124C, strain tub3, stronger effect = lower value 1.02 | locus YMR058W, strain fet3, stronger effect = lower value 0.999 | locus YMR078C, strain ctf18, stronger effect = lower value 1.02 | locus YMR125W, strain sto1, stronger effect = lower value 1 | locus YMR129W, stronger effect = lower value 0.993 | locus YMR205C, strain PFK2, stronger effect = lower value 0.928 | locus YMR223W, strain ubp8, stronger effect = lower value 1.03 | locus YMR231W, strain pep5, stronger effect = lower value 1.01 | [3] 1.25 | locus YNL067W, strain RPL9B, stronger effect = lower value 1.01 | locus YNL071W, strain lat1, stronger effect = lower value 0.966 | [4] 1.06 | locus YNL209W, strain ssb2, stronger effect = lower value 1.01 | locus YNL233W, strain BNI4, stronger effect = lower value 1.08 | locus YNL248C, strain rpa49, stronger effect = lower value 1 | locus YNL250W, strain rad50, stronger effect = lower value 1.02 | locus YNL271C, strain bni1, stronger effect = lower value 1.01 | locus YNL298W, strain CLA4, stronger effect = lower value 1.03 | locus YNL307C, strain MCK1, stronger effect = lower value 1.02 | locus YNL322C, strain KRE1 (second series), stronger effect = lower value 0.999 | locus YNR049C, strain mso1, stronger effect = lower value 1 | locus YNR052C, strain pop2, stronger effect = lower value 1.03 | locus YOL006C, strain TOP1, stronger effect = lower value 1.32 | locus YOL012C, strain htz1 1.02 | locus YOL147C, strain pex11, stronger effect = lower value 1.02 | locus YOR001W, strain rrp6, stronger effect = lower value 0.979 | locus YOR061W, strain CKA2, stronger effect = lower value 1.02 | locus YOR069W, strain VPS5, stronger effect = lower value 1.02 | locus YOR070C, strain gyp1, stronger effect = lower value 1 | locus YOR080W, strain dia2, stronger effect = lower value 1.01 | locus YOR083W, strain WHI5, stronger effect = lower value 0.994 | locus YOR106W, strain vam3, stronger effect = lower value 0.995 | locus YOR136W, strain idh2, stronger effect = lower value 1.02 | locus YOR144C, strain elg1, stronger effect = lower value 1.02 | locus YOR184W, strain ser1, stronger effect = lower value 1.05 | locus YOR265W, strain rbl2, stronger effect = lower value 0.994 | locus YOR270C, strain vph1, stronger effect = lower value 0.843 | locus YOR290C, strain snf2, stronger effect = lower value 0.952 | locus YOR316C, strain cot1, stronger effect = lower value 1.01 | locus YPL051W, strain arl3, stronger effect = lower value 0.992 | locus YPL078C, strain atp4, stronger effect = lower value 0.987 | locus YPL106C, strain sse1, stronger effect = lower value 0.987 | locus YPL240C, strain hsp82, stronger effect = lower value 1 | locus YPR119W, strain clb2, stronger effect = lower value 1.02 | locus YPR141C, strain kar3, stronger effect = lower value 0.999 | locus YPR163C, strain tif3, stronger effect = lower value 1.02 | locus YPR167C, strain met16, stronger effect = lower value 1.03 | strain wtn01, stronger effect = lower value 1.03
